Reference: PubChem BioAssay AID1159580 (chemical genetic matrix, 2015)
Out of some 5,500 compounds screened, about 2,000 (36%) were called active. Not shown: some 18% with an inconclusive outcome. Rule as the data show it: active = normalized growth mostly below about 0.91 (no sharp cut-off); inconclusive = no clear call, values can overlap the other calls; inactive = mostly above about 0.92. This is one part of the list.

Assay: chemical genetic growth profiling, strain panel (AID 1159580);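 also: tested at 20 µM; growth read once vehicle control cultures reached saturation at 30 °C; 1 = growth at the plate median or of vehicle wells; lower values mean less growth of the strain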
Details: S. cerevisiae deletion strains, growth OD
[1] = locus YHR030C, strain SLT2, hits give low values
[2] = locus YJL095W, strain BCK1, hits give low values

Measured: normalized growth

CC(C)(O)[C@@H]1Cc2cc3ccc(=O)oc3cc2O1
inactive: locus YBR021W, strain FUR4, hits give low values 1.03 | locus YBR229C, strain ROT2, hits give low values 1 | locus YCL029C, strain bik1, hits give low values 1.01 | locus YDL035C, strain GPR1, hits give low values 1.02 | locus YDL074C, strain BRE1, hits give low values 1.04 | locus YDL101C, strain DUN1, hits give low values 1.01 | locus YDL134C, strain PPH21, hits give low values 1 | locus YDL185W, strain tfp1, hits give low values 1.02 | locus YDL192W, strain arf1, hits give low values 1.03 | locus YDR101C, strain arx1, hits give low values 1 | locus YDR150W, strain NUM1, hits give low values 1 | locus YDR162C, strain NBP2, hits give low values 0.989 | locus YDR318W, strain mcm21, hits give low values 1.01 | locus YDR388W, hits give low values 1.01 | locus YDR502C, strain sam2, hits give low values 1.04 | locus YEL061C, strain CIN8, hits give low values 1 | locus YER110C, hits give low values 1.01 | locus YER155C, strain BEM2, hits give low values 1 | locus YER167W, strain BCK2, hits give low values 1.02 | locus YGL078C, strain dbp3, hits give low values 1.01 | locus YGL086W, strain mad1, hits give low values 1.03 | locus YGL248W, strain PDE1, hits give low values 1.01 | locus YGR078C, strain PAC10, hits give low values 1 | locus YGR135W, strain pre9, hits give low values 0.996 | locus YGR229C, strain SMI1, hits give low values 1.04 | locus YGR252W, strain gcn5, hits give low values 0.991 | [1] 1.01 | locus YHR079C, strain IRE1 (second series), hits give low values 1 | locus YHR094C, strain hxt1, hits give low values 1.01 | locus YHR129C, strain ARP1, hits give low values 1.01 | locus YHR200W, strain rpn10, hits give low values 1.03 | locus YIL066C, strain RNR3, hits give low values 1.01 | locus YIL073C, strain SPO22, hits give low values 1.02 | locus YIL125W, strain kgd1, hits give low values 1.02 | locus YIR030C, strain dcg1, hits give low values 1.02 | [2] 1.03 | locus YJL134W, strain LCB3, hits give low values 1.02 | locus YJL168C, strain set2, hits give low values 1.03 | locus YJL187C, strain SWE1 (second series), hits give low values 1.01 | locus YJR043C, strain POL32, hits give low values 1.01 | locus YJR075W, strain HOC1, hits give low values 1.01 | locus YKL009W, strain mrt4, hits give low values 1.01 | locus YKL068W, hits give low values 1.02 | locus YKL085W, strain MDH1 (second series), hits give low values 1 | locus YKL085W, strain MDH1, hits give low values 1 | locus YKR001C, strain vps1, hits give low values 1.01 | locus YLR039C, strain RIC1, hits give low values 1.01 | locus YLR058C, strain SHM2, hits give low values 1.01 | locus YLR102C, strain apc9, hits give low values 1.02 | locus YLR262C, strain YPT6, hits give low values 0.995 | locus YLR268W, strain sec22, hits give low values 1.03 | locus YLR330W, strain CHS5, hits give low values 1.01 | locus YLR342W, strain FKS1 (second series), hits give low values 1.07 | locus YLR371W, strain rom2, hits give low values 1.02 | locus YLR418C, strain cdc73, hits give low values 0.989 | locus YML016C, strain PPZ1, hits give low values 1.01 | locus YML032C, strain rad52, hits give low values 1.02 | locus YML124C, strain tub3, hits give low values 1.02 | locus YMR078C, strain ctf18, hits give low values 1.03 | locus YMR223W, strain ubp8, hits give low values 0.997 | locus YMR307W, strain GAS1, hits give low values 1.1 | locus YNL067W, strain RPL9B, hits give low values 0.999 | locus YNL128W, strain TEP1, hits give low values 1.02 | locus YNL233W, strain BNI4, hits give low values 1.02 | locus YNL250W, strain rad50, hits give low values 1 | locus YNL271C, strain bni1, hits give low values 1 | locus YNL298W, strain CLA4, hits give low values 1.01 | locus YNL307C, strain MCK1, hits give low values 1.03 | locus YNL322C, strain KRE1, hits give low values 1.01 | locus YNR052C, strain pop2, hits give low values 1.01 | locus YOL012C, strain htz1 1.44 | locus YOL147C, strain pex11, hits give low values 1.01 | locus YOR061W, strain CKA2, hits give low values 1.01 | locus YOR069W, strain VPS5, hits give low values 1.01 | locus YOR136W, strain idh2, hits give low values 1.02 | locus YOR144C, strain elg1, hits give low values 1 | locus YOR184W, strain ser1, hits give low values 1 | locus YOR316C, strain cot1, hits give low values 1.05 | locus YPL241C, strain CIN2, hits give low values 1.01 | locus YPR119W, strain clb2, hits give low values 1.02 | locus YPR141C, strain kar3, hits give low values 1.01 | locus YPR163C, strain tif3, hits give low values 1.01 | locus YPR167C, strain met16, hits give low values 1.03 | strain wtn01, hits give low values 1.05

O=c1ccc2cc(OC3OC(CO)C(O)C(O)C3O)c(O)cc2o1 (configuration not stated)
inactive: locus YAL021C, strain ccr4, hits give low values 0.959 | locus YAL026C, strain drs2, hits give low values 1 | locus YAL030W, strain snc1, hits give low values 0.986 | locus YBL061C, strain skt5, hits give low values 1 | locus YBR009C, strain hhf1, hits give low values 0.995 | locus YBR023C, strain chs3, hits give low values 0.992 | locus YBR171W, strain sec66, hits give low values 1 | locus YBR231C, strain swc5, hits give low values 1.03 | locus YBR279W, strain paf1, hits give low values 0.998 | locus YCL011C, strain gbp2, hits give low values 0.974 | locus YCL016C, strain dcc1, hits give low values 0.979 | locus YCL069W, strain vba3, hits give low values 0.983 | locus YCR088W, strain abp1, hits give low values 0.985 | locus YDL005C, strain med2, hits give low values 0.989 | locus YDL040C, strain nat1, hits give low values 0.991 | locus YDR001C, strain nth1, hits give low values 0.972 | locus YDR069C, strain doa4, hits give low values 0.998 | locus YDR137W, strain rgp1, hits give low values 0.976 | locus YDR159W, strain sac3, hits give low values 1.06 | locus YDR195W, strain ref2 0.973 | locus YDR297W, strain sur2, hits give low values 0.995 | locus YDR334W, strain swr1, hits give low values 0.991 | locus YDR335W, strain msn5, hits give low values 0.991 | locus YDR392W, strain spt3, hits give low values 0.927 | locus YEL003W, strain gim4, hits give low values 1 | locus YEL037C, strain rad23, hits give low values 0.986 | locus YEL061C, strain CIN8 (second series), hits give low values 0.984 | locus YER015W, strain faa2, hits give low values 1 | locus YER016W, strain bim1, hits give low values 0.993 | locus YER111C, strain swi4, hits give low values 1.01 | locus YER155C, strain BEM2 (second series), hits give low values 1.07 | locus YFR010W, strain ubp6, hits give low values 0.997 | locus YGL167C, strain pmr1, hits give low values 0.989 | locus YGL173C, strain kem1, hits give low values 0.998 | locus YGL227W, strain vid30, hits give low values 0.989 | locus YGL240W, strain doc1, hits give low values 1.04 | locus YGL253W, strain hxk2, hits give low values 0.996 | locus YHR013C, strain ard1, hits give low values 0.992 | locus YHR027C, strain rpn1, hits give low values 0.977 | [1] 0.985 | locus YHR079C, strain IRE1, hits give low values 0.969 | locus YHR142W, strain chs7, hits give low values 0.959 | locus YJL092W, strain hpr5, hits give low values 0.981 | locus YJL095W, strain BCK1 (second series), hits give low values 0.995 | [2] 0.968 | locus YJL115W, strain asf1, hits give low values 0.973 | locus YJL129C, strain trk1, hits give low values 1 | locus YJL154C, strain vps35, hits give low values 0.981 | locus YJL164C, strain tpk1, hits give low values 0.947 | locus YJL166W, strain qcr8, hits give low values 1 | locus YJR066W, strain TOR1, hits give low values 0.919 | locus YKL160W, strain elf1, hits give low values 0.966 | locus YKR026C, strain gcn3, hits give low values 1 | locus YKR091W, strain srl3, hits give low values 0.989 | locus YLL001W, strain dnm1, hits give low values 0.993 | locus YLL026W, hits give low values 0.988 | locus YLL041C, strain sdh2, hits give low values 0.983 | locus YLR027C, strain aat2, hits give low values 1.01 | locus YLR113W, strain HOG1, hits give low values 0.973 | locus YLR221C, strain rsa3, hits give low values 1.04 | locus YLR258W, strain gsy2, hits give low values 0.972 | locus YLR262C, strain YPT6 (second series), hits give low values 0.98 | locus YLR320W, strain mms22, hits give low values 1.04 | locus YLR342W, strain FKS1, hits give low values 0.995 | locus YLR357W, strain rsc2, hits give low values 1 | locus YLR370C, strain arc18, hits give low values 1.02 | locus YLR384C, strain iki3, hits give low values 1.01 | locus YML120C, strain ndi1, hits give low values 0.988 | locus YMR058W, strain fet3, hits give low values 1 | locus YMR125W, strain sto1, hits give low values 0.92 | locus YMR129W, hits give low values 0.993 | locus YMR205C, strain PFK2, hits give low values 0.969 | locus YMR231W, strain pep5, hits give low values 1 | locus YNL071W, strain lat1, hits give low values 0.988 | locus YNL183C, strain NPR1, hits give low values 0.897 | locus YNL209W, strain ssb2, hits give low values 0.99 | locus YNL248C, strain rpa49, hits give low values 1.04 | locus YNL322C, strain KRE1 (second series), hits give low values 1.01 | locus YNR049C, strain mso1, hits give low values 0.982 | locus YOR001W, strain rrp6, hits give low values 1.02 | locus YOR070C, strain gyp1, hits give low values 0.998 | locus YOR080W, strain dia2, hits give low values 1.01 | locus YOR083W, strain WHI5, hits give low values 0.964 | locus YOR106W, strain vam3, hits give low values 0.939 | locus YOR231W, strain MKK1, hits give low values 0.973 | locus YOR265W, strain rbl2, hits give low values 1 | locus YOR270C, strain vph1, hits give low values 1.03 | locus YOR290C, strain snf2, hits give low values 0.919 | locus YPL051W, strain arl3, hits give low values 1.02 | locus YPL078C, strain atp4, hits give low values 0.935 | locus YPL106C, strain sse1, hits give low values 1.01 | locus YPL240C, strain hsp82, hits give low values 0.998 | locus YPL256C, strain CLN2, hits give low values 0.956
